Results: the supplement of paper PMC10849652
The full data set covers some 7,900 targets. This sample favours those with a hit. About 0.6% of all pairs of compound and target were hits.

Tests used:
Assay in all cases: log2 fold change, soluble protein after heating vs DMSO (PISA); higher = thermal stabilisation; K562 cells, 10 uM, 30 min; active = over 0.2 and 3.5 SD of the protein, either way, in both replicates (recomputed)
[1] = compound: COC1=CC=C(C=C1)CN2C=CC3=C2C=C(C=C3)C(=O)NO
Outline: (§1)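 Soluble protein was defined as the supernatant after 21,000xg for 90 min. It came from K562 cells at 2×10^6 cells/mL given 10 μM compound for 30 min, heated in aliquots for 3 min across 48°C-58°C, pooled, and extracted in PBS with 0.5% NP-40 at 4°C, and was quantified by TMTpro 16plex LC-MS/MS with equalised channel sums. Thermal stability against control samples, from duplicates, is reported as log2 fold change.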

[2] = compound: CON(C)C(=O)N1N=C(c2cc(F)ccc2F)S[C@@]1(CCCN)c1ccccc1 [filanesib]
Outline: as §1

[3] = compound: CO[C@H]1C[C@@H]2CC[C@@H](C)[C@@](O)(O2)C(=O)C(=O)N2CCCC[C@H]2C(=O)O[C@H]([C@H](C)C[C@@H]2CC[C@H](n3cnnn3)[C@H](OC)C2)CC(=O)[C@H](C)/C=C(\C)[C@@H](O)[C@@H](OC)C(=O)[C@H](C)C[C@H](C)/C=C/C=C/C=C/1C [zotarolimus]
Outline: as §1

[4] = compound: COc1cc(C(=O)O)ccc1NC(=O)[C@@H]1N[C@@H](CC(C)(C)C)[C@](C#N)(c2ccc(Cl)cc2F)[C@H]1c1cccc(Cl)c1F [idasanutlin]
Outline: as §1

[5] = compound: COc1cc(Nc2ncc3c(n2)-c2ccc(Cl)cc2C(c2c(F)cccc2OC)=NC3)ccc1C(=O)O [alisertib]
Outline: as §1

[6] = compound: COc1cc2nc(-c3cc(F)ccc3O)nc(N[C@@H]3CNC[C@H]3C(C)(C)O)c2cc1OC
Outline: as §1

[7] = compound: COc1cc2ncnc(Nc3ccc(F)c(Cl)c3)c2cc1OCCCN1CCOCC1 [gefitinib]
Outline: as §1

[8] = compound: COc1cccc2cc(-c3nc([C@H]4CC[C@H](C(=O)O)CC4)n4ncnc(N)c34)[nH]c12
Outline: as §1

[9] = compound: CS(=O)(=O)CCNCc1ccc(-c2ccc3ncnc(Nc4ccc(OCc5cccc(F)c5)c(Cl)c4)c3c2)o1 [lapatinib]
Outline: as §1

[10] = compound: CS(=O)(=O)N1CCN(Cc2cc3nc(-c4cccc5[nH]ncc45)nc(N4CCOCC4)c3s2)CC1 [pictilisib]
Outline: as §1

[11] = compound: CS(=O)(=O)c1ccc(-c2cnc(N)c(C(=O)Nc3ccccc3)n2)cc1
Outline: as §1

[12] = compound: C[C@@H](Oc1cc(-c2cnn(C3CCNCC3)c2)cnc1N)c1c(Cl)ccc(F)c1Cl [crizotinib]
Outline: as §1

[13] = compound: C[C@@H]1COCCN1C2=NC(=NC(=C2)C3(CC3)S(=O)(=O)C)C4=C5C=CNC5=CC=C4
Outline: as §1

[14] = compound: C[C@H](C1=CC=C(C=C1)C(=O)NC2=C3C=CNC3=NC=C2)N
Outline: as §1

[15] = compound: C[C@H](Nc1ncnc2nc[nH]c12)c1cc2cccc(Cl)c2c(=O)n1-c1ccccc1 [duvelisib]
Outline: as §1

[16] = compound: Cc1cc(Nc2cc(CN3CCOCC3)c3nc(C)c(Cc4ccc(Cl)cc4F)n3n2)n[nH]1 [gandotinib]
Outline: as §1

[17] = compound: Cc1cc(Nc2cc(N3CCN(C)CC3)nc(Sc3ccc(NC(=O)C4CC4)cc3)n2)n[nH]1 [tozasertib]
Outline: as §1

[18] = compound: Cc1cc(SCc2sc(-c3ccc(C(F)(F)F)cc3)nc2C)ccc1OCC(=O)O
Outline: as §1

[19] = compound: Cc1ccc(-n2nc(C(C)(C)C)cc2NC(=O)Nc2ccc(OCCN3CCOCC3)c3ccccc23)cc1 [doramapimod]
Outline: as §1

[20] = compound: Cc1ccc(C(=O)N(CCCN)[C@@H](c2nc3cc(Cl)ccc3c(=O)n2Cc2ccccc2)C(C)C)cc1 [ispinesib]
Outline: as §1

Measured: log2 fold change

LUZP1 (UniProt Q86V48)
Chain of UniProt Q86V48 (Q86V48 whole entry, looked up): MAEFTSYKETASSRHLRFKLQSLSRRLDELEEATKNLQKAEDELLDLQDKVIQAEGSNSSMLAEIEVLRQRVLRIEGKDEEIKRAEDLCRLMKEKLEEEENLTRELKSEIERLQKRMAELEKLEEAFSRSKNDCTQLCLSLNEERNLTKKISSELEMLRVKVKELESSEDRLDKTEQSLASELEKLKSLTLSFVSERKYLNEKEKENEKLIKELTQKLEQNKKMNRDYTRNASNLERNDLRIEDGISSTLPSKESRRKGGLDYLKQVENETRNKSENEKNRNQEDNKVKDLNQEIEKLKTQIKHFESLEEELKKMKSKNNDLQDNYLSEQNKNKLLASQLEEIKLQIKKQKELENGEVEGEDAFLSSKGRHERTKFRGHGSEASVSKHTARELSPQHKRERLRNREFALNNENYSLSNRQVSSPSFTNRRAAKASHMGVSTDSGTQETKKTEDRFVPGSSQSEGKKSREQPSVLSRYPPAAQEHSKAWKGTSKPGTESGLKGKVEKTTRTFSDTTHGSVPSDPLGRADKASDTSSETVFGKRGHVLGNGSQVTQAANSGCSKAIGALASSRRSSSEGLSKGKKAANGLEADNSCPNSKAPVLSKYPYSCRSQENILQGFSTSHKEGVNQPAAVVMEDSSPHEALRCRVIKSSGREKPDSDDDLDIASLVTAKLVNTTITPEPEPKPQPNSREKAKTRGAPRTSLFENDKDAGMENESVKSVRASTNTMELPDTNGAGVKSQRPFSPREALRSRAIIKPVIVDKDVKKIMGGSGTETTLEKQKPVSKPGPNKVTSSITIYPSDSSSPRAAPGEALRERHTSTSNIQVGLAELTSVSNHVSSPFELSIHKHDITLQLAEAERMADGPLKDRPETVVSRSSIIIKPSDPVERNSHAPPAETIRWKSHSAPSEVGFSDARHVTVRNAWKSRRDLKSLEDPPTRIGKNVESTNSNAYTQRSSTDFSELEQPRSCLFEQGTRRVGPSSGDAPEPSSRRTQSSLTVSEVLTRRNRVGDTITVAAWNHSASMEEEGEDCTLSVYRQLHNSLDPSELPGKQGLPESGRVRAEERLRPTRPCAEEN
inactive: [1] -0.08 | [3] -0.059 | [4] 0.03 | [5] -0.081 | [6] -0.036 | [7] 0.051 | [8] -0.117 | [9] 0.041 | [10] 0.07 | [11] 0.183 | [12] -0.259 | [13] -0.265 | [14] 0.191 | [15] -0.009 | [16] 0.058 | [17] 0.196 | [18] 0.206 | [19] 0.017 | [20] -0.138
active: [2] 0.552

MAP4 (UniProt E7EVA0)
inactive: [1] -0.027 | [2] 0.216 | [3] -0.1 | [4] 0.023 | [5] -0.094 | [6] -0.134 | [7] 0.109 | [8] -0.024 | [9] 0.186 | [10] 0.019 | [11] 0.023 | [12] -0.02 | [13] -0.222 | [14] 0.231 | [15] -0.084 | [16] -0.001 | [17] 0.124 | [18] -0.017 | [19] 0.136 | [20] -0.134

KHDC4 (UniProt Q7Z7F0)
inactive: [1] 0.14 | [2] -0.025 | [3] 0.035 | [4] -0.043 | [5] -0.003 | [6] 0.025 | [7] 0.015 | [8] -0.026 | [9] -0.025 | [10] -0.028 | [11] 0.045 | [12] -0.091 | [13] 0 | [14] -0.074 | [15] 0.255 | [16] -0.052 | [17] 0.013 | [18] 0.207 | [19] -0.054 | [20] 0.027

LYN (UniProt P07948)
Chain of UniProt P07948 (P07948 whole entry, looked up): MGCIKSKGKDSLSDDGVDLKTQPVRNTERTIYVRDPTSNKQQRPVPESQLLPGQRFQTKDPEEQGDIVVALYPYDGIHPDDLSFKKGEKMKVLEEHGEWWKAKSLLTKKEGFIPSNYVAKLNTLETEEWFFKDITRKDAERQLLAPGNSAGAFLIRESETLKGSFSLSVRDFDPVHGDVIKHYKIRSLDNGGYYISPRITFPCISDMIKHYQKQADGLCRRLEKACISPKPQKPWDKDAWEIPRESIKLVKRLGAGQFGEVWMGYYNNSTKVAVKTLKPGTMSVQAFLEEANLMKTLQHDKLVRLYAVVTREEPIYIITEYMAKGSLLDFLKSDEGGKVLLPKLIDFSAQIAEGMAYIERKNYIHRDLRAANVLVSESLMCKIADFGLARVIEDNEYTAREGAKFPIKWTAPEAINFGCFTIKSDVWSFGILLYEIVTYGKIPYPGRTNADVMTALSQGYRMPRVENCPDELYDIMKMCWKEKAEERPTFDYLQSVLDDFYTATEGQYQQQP
inactive: [1] -0.074 | [2] 0.021 | [3] 0.07 | [4] -0.01 | [5] 0.002 | [6] 0.259 | [7] -0.036 | [8] 0.081 | [9] 0.011 | [10] 0.112 | [11] -0.023 | [12] -0.142 | [13] -0.101 | [14] -0.01 | [15] 0.118 | [16] -0.015 | [17] -0.085 | [18] 0.132 | [19] 0.065 | [20] -0.094

LNPK (UniProt Q9C0E8)
Chain of UniProt Q9C0E8 (Q9C0E8 whole entry, looked up): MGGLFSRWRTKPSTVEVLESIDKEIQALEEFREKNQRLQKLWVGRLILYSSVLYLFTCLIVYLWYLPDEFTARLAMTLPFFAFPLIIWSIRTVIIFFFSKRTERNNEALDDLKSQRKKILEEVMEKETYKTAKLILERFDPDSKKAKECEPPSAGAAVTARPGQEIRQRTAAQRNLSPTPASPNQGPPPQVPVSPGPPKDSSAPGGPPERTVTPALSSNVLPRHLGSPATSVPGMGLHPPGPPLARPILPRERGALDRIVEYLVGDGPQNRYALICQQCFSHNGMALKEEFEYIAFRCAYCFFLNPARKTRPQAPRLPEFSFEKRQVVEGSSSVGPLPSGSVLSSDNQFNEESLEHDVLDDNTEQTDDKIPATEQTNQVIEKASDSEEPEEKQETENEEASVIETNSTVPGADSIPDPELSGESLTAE
inactive: [1] 0.007 | [2] -0.005 | [3] -0.049 | [4] -0.002 | [5] -0.034 | [6] 0.001 | [7] 0.025 | [8] 0.079 | [9] -0.008 | [10] 0.017 | [11] -0.016 | [12] 0.077 | [13] 0.007 | [14] -0.036 | [15] -0.017 | [16] -0.022 | [17] 0.002 | [18] -0.085 | [19] -0.044 | [20] 0.022

MEAK7 (UniProt Q6P9B6)
Chain of UniProt Q6P9B6 (Q6P9B6 whole entry, looked up): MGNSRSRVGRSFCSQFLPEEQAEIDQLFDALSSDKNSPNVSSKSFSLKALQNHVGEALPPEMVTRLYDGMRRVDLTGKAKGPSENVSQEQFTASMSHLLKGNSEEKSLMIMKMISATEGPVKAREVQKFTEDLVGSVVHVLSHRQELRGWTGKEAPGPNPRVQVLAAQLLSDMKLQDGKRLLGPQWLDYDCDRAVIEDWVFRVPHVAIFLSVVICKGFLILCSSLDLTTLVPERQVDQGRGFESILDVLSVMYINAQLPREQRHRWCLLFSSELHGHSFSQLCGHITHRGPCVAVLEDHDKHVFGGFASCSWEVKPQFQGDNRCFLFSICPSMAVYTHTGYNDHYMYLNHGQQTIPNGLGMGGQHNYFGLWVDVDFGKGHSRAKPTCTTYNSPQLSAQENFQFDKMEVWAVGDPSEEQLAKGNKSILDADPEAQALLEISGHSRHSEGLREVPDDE
inactive: [1] -0.046 | [2] -0.109 | [3] -0.002 | [4] -0.013 | [5] -0.012 | [6] -0.101 | [7] -0.142 | [8] -0.055 | [9] 0.087 | [10] -0.063 | [11] -0.005 | [13] 0.049 | [14] 0.005 | [15] 0.121 | [16] -0.224 | [17] 0.018 | [18] 0.024 | [19] 0.031 | [20] -0.139
active: [12] -0.259

IRAK4 (UniProt Q9NWZ3)
Chain of UniProt Q9NWZ3 (Q9NWZ3 whole entry, looked up): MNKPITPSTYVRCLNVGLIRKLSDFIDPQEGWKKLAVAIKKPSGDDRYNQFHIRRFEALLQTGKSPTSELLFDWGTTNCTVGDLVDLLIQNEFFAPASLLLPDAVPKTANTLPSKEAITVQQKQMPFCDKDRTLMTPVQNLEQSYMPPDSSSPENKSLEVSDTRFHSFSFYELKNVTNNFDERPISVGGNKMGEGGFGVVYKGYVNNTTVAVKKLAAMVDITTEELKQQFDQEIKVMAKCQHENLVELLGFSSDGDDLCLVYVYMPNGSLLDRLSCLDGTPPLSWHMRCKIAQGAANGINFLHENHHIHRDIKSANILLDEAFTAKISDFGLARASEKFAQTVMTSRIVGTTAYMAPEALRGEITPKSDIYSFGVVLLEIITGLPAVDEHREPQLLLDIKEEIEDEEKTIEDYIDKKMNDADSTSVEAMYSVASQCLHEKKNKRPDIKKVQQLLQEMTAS
inactive: [1] 0.012 | [2] -0.028 | [3] 0.01 | [4] 0.004 | [5] -0.059 | [6] 0.104 | [7] 0.109 | [8] 0.007 | [9] -0.004 | [10] -0.099 | [11] 0.034 | [12] -0.025 | [13] 0.003 | [14] 0.046 | [15] -0.01 | [16] -0.107 | [17] 0.061 | [18] 0.104 | [19] -0.047 | [20] -0.05

LRRFIP1 (UniProt Q32MZ4)
Chain of UniProt Q32MZ4 (Q32MZ4 whole entry, looked up): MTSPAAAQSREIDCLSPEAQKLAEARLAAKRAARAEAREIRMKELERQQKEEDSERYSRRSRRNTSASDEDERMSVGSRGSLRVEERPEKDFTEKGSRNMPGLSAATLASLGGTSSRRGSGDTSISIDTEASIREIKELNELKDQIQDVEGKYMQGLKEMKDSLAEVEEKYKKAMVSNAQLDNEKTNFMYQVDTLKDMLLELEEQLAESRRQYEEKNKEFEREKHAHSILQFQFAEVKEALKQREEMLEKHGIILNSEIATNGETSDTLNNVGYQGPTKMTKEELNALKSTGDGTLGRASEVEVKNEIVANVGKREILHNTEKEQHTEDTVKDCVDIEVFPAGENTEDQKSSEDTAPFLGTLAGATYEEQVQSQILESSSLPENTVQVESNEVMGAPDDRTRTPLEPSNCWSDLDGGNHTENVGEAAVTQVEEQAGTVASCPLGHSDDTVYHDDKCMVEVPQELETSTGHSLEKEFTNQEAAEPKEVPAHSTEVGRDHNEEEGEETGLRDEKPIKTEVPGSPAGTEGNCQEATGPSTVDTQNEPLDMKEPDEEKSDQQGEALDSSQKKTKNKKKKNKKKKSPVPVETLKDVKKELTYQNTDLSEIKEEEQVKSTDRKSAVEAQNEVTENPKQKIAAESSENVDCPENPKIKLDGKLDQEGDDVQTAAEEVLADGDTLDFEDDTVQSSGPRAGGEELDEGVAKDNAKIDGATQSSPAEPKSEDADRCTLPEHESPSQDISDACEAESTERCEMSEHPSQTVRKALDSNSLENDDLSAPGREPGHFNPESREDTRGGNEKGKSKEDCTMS
inactive: [1] -0.014 | [2] 0.022 | [3] -0.034 | [4] 0.019 | [5] -0.031 | [6] 0.023 | [7] -0.007 | [8] 0.025 | [9] -0.012 | [10] -0.027 | [11] -0.005 | [12] 0.037 | [13] 0 | [14] 0.025 | [15] 0.011 | [16] 0.056 | [17] -0.027 | [18] -0.059 | [19] -0.025 | [20] -0.019
